According to PubChem BioAssay (NCI):
This is part of a sample that, as a whole, favours compounds with a hit. Of some 83,000 tested, about 20% had one in any assay.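 Values shown are percent growth following 48 h exposure of cells in 96-well plates to a single concentration of compound; below 10 was considered active.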 Values without a mark were called inactive. Activity calls are given as the source filed them.

Tests used:
Assay in all cases: NCI-60 one-dose screen, 48 h (100 = growth as untreated, 0 = no growth, -100 = all killed)
Settings in all cases: 10 µM unless noted
DU-145 prostate = test system: DU-145 prostate
K-562 leukemia = test system: K-562 leukemia
MALME-3M melanoma = test system: MALME-3M melanoma
MDA-MB-231 breast = test system: MDA-MB-231 breast
SF-268 CNS = test system: SF-268 CNS
SF-295 CNS = test system: SF-295 CNS
SF-539 CNS = test system: SF-539 CNS
UACC-257 melanoma = test system: UACC-257 melanoma
M14 melanoma = test system: M14 melanoma
HCT-15 colon = test system: HCT-15 colon
HT29 colon = test system: HT29 colon
SNB-75 CNS = test system: SNB-75 CNS
SNB-19 CNS = test system: SNB-19 CNS
U251 CNS = test system: U251 CNS
PC-3 prostate = test system: PC-3 prostate
SK-MEL-5 melanoma = test system: SK-MEL-5 melanoma
LOX IMVI melanoma = test system: LOX IMVI melanoma
SK-MEL-28 melanoma = test system: SK-MEL-28 melanoma
UACC-62 melanoma = test system: UACC-62 melanoma

SMILES	growth (DU-145 prostate)	growth (K-562 leukemia)	growth (MALME-3M melanoma)	growth (MDA-MB-231 breast)	growth (SF-268 CNS)	growth (SF-295 CNS)	growth (SF-539 CNS)	growth (UACC-257 melanoma)	growth (M14 melanoma)	growth (HCT-15 colon)	growth (HT29 colon)	growth (SNB-75 CNS)	growth (SNB-19 CNS)	growth (U251 CNS)	growth (PC-3 prostate)	growth (SK-MEL-5 melanoma)	growth (LOX IMVI melanoma)	growth (SK-MEL-28 melanoma)	growth (UACC-62 melanoma)
COc1ccc(-c2nc(N/N=C/c3c[nH]c4ccccc34)nc(N3CCOCC3)c2C#N)cc1	79.7%	38%	80.3%	72.4%	95.5%	68.2%	67.6%	21.4%	88.5%	44.1%	51.4%	61.6%	109%	58.7%	74.3%	101%	102%	41.3%	
CCC1(CC)NC(=O)c2c(c3ccc(Cl)c(Cl)c3n2C)C1C#N (configuration not stated)	123%	91.4%	109%	71.2%	90.3%	102%	95.4%	100%	105%	100%	100%	90%	85%			89.9%	99.7%	123%	76.1%
Fc1ccc2nc3c(cc2c1)CSc1nnc(-c2ccc[nH]c2=S)n1N3	114%	106%	112%	94.4%	98.7%	105%	95.7%	105%	99%	104%	108%	75.8%	98.1%		91.5%	96.4%	96.1%	102%	91.7%
Clc1cc(Cl)cc(N2N=C(c3cccc(Nc4ccncc4)c3)CC2c2ccccc2)c1 (configuration not stated)	35.7%	0.584% (active)	32.7%	58.1%	84.3%	9.59% (active)	80.9%	84.7%	64.1%	-71.9% (active)	1.2% (active)	77.4%		-31.3% (active)	49.4%	79.9%	-81.2% (active)	11%	99%
COc1ccc(C(=O)c2cc3c(N)c(C(=O)Nc4ccc(Cl)cc4)sc3nc2C)cc1	90.1%	31.1%	58.7%	81.2%	56.4%	89.3%	71.9%	77.3%	61.5%	55.9%	54.2%	4.28% (active)		61.7%	78.7%	85.2%	82.6%	82.6%	78.6%
COc1cc(C2CC(c3cccc(Nc4ccncc4)c3)=NN2c2ccccc2)cc(OC)c1OC (configuration not stated)	45.4%	0.38% (active)	-77.7% (active)	63.4%	64.7%	58.6%	76.9%	-13.8% (active)	58.9%	28.2%	1.04% (active)	44.2%		19.7%	30.2%	-52.5% (active)	33.8%	5.22% (active)	96.2%
COc1cc(OC)c(/C=C/C(=O)c2ccc(Nc3ncnc4ccccc34)cc2)c(OC)c1	-26.5% (active)	4.41% (active)	-39.8% (active)	-19.9% (active)	-71.9% (active)	-47.7% (active)	-56.6% (active)	-12% (active)	-15.5% (active)	9.75% (active)	-62.4% (active)	-38.9% (active)	12.9%		12%	-42.4% (active)	3.48% (active)	-26.4% (active)	-50% (active)
Cc1ccccc1C(c1ccccc1)c1ccccc1C	117%	105%	109%	104%	99.7%	97.7%	106%	71.3%	80.3%	95.6%	95.8%	79.5%	98.7%		83.2%	77.8%	94.9%	103%	100%
CCNC(=O)c1[nH]cc(-c2ccc(OC)cc2)c1-c1cc(OC)cc(OC)c1	108%	45.1%	93%	82.1%	96.7%	96.7%	99.2%	103%	95.8%	68.6%	94.6%	67%		98%	84.2%	61.1%	83.4%	87.9%	48.2%
Clc1cc(Cl)cc(N2N=C(c3cccc(Nc4ccncc4)c3)CC2c2ccc3c(c2)OCO3)c1 (configuration not stated)	28.9%	3.33% (active)	-40.2% (active)	33.1%	72.1%	40.7%	83.3%	51.2%	85.3%	-66.7% (active)	0.164% (active)	67.5%		-43.6% (active)	28.7%	58.9%	-84.3% (active)	-82.4% (active)	97.6%
COc1cccc(CCC(=O)c2cc3c(N)c(C(=O)Nc4cccc(Cl)c4C)sc3nc2C)c1	13.8%	7.49% (active)	41.3%	16.9%	37.3%	2.95% (active)	-41.6% (active)	65.1%	16.4%	13.8%	10.8%	-14.5% (active)	24.1%	16.7%		3.62% (active)	33.1%	44.5%	
COc1nccnn1	96.2%	80.7%	120%	110%	114%	136%	104%	109%	108%	98.1%	97.8%	96.5%	91.2%		87.1%	104%	94.9%	102%	98.9%
Clc1ccc(N2N=C(c3cccc(Nc4ccncc4)c3)CC2c2ccc(Br)cc2)cc1 (configuration not stated)	24.8%	1.38% (active)	-40.5% (active)	31.8%	72.2%	-69% (active)	83.8%	77.8%	107%	-74.7% (active)	-2.76% (active)	79.2%	80.8%		22%	68.6%	-96% (active)	-85.5% (active)	101%
CCOC(=O)c1c(O)cc(-c2ccccc2)cc1-c1sc(N(C)Cc2ccccc2)nc1Cl	108%	93.4%	100%	103%	95.8%	99.6%	97%	96.1%	-85% (active)	101%	110%	89.9%		98%	97%	101%	97%	101%	92.6%
COc1ccc(C(=O)c2cc3c(N)c(C(=O)Nc4cccc(OC)c4)sc3nc2C)cc1	16.2%	8.3% (active)	55.6%	15.5%	39%	24.2%	-16.3% (active)	71.3%	13.1%	16%	1.18% (active)	-10.6% (active)	40.2%		28.7%	15.3%	36.6%		44.5%
Fc1ccc(C2CC(c3cccc(Nc4ccncc4)c3)=NN2c2ccc(Cl)cc2)cc1 (configuration not stated)	52%	1.22% (active)	33.1%	60.7%	77.9%	66.5%	84.1%	80.8%	101%	3.49% (active)	2.11% (active)	78.4%	87.5%			82.8%	-67.1% (active)	53.4%	99.6%
O=C1NC(=S)NC(=O)C1=Cc1cn(Cc2ccccn2)c2ccccc12	76.8%	26.4%	85.1%	53.3%	59.6%	73.6%	60.7%	87.8%	-61.2% (active)	42.9%	72.2%	52.8%		31.5%	47.5%	73.6%	27.1%	73.4%	70.5%
